# Laboratory results from PubChem BioAssay (NCI).
# This is part of a sample that, as a whole, favours compounds with a hit. Of some 79,000 tested, about 15% had one in any assay. A number with no mark means an inactive call. Activity calls are given as the source filed them. Rule as the data show it: active = growth inhibition above about 70%; inactive = the rest.
# What was measured:
# [1] = NCI Yeast Anticancer Drug Screen. Data for the rad52 strain (AID 147);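 also: 0% = growth of vehicle-treated control cultures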; conditions: S. cerevisiae rad52 mutant growth inhibition, active compounds read high
# In short: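 Growth of repair-deficient yeast cells was compared between compound-treated and vehicle-treated cultures to give percent inhibition.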
# [2] = NCI Yeast Anticancer Drug Screen. Data for the wt1 strain (AID 149);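 also: 0% = growth of vehicle-treated wt1 cultures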; conditions: S. cerevisiae wt1 strain (SPY 50644) growth inhibition, active compounds read high
# In short: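 Readout: yeast growth inhibition, normalised to vehicle controls, in the wt1 strain exposed to test compounds.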
# [3] = NCI Yeast Anticancer Drug Screen. Data for the rad50EPP+ strain (AID 151);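 also: 0% = growth of vehicle-treated control cultures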; conditions: S. cerevisiae rad50 mutant strain, active compounds read high
# In short: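 Measured: growth inhibition of rad50EPP+ yeast. Reference: vehicle-treated controls. Screen uses strains with defined genetic alterations in DNA damage repair or cell cycle control.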
# [4] = NCI Yeast Anticancer Drug Screen. Data for the mgt1 strain (AID 153); conditions: S. cerevisiae mgt1 mutant growth inhibition, active compounds read high
# In short: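 Compounds were applied to mgt1 mutant yeast, and growth was then compared against vehicle-treated control cultures to give percent inhibition.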
# [5] = NCI Yeast Anticancer Drug Screen. Data for the rad14 strain (AID 159);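 also: 0% = growth of vehicle-treated control cultures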; conditions: S. cerevisiae rad14 strain growth inhibition, active compounds read high
# In short: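 Compound-treated yeast with a defined DNA-repair lesion; growth inhibition normalised to vehicle-treated cultures.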
# [6] = NCI Yeast Anticancer Drug Screen. Data for the CLN2oe strain (AID 163);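 also: 0% = growth of vehicle-only control cultures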; conditions: S. cerevisiae CLN2oe strain, active compounds read high
# In short: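 Cells of an engineered yeast line with disturbed cell-cycle regulation are treated with compound. Inhibition of growth is then calculated relative to the vehicle-treated reference.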
# [7] = NCI Yeast Anticancer Drug Screen. Data for the wt2 strain (AID 169);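 also: 0% = growth of vehicle-treated yeast cultures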; conditions: S. cerevisiae wt2 strain growth inhibition, active compounds read high
# In short: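 Growth of compound-treated yeast is measured and expressed as inhibition relative to vehicle-only controls.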
# [8] = NCI Yeast Anticancer Drug Screen. Data for the mlh1 strain (AID 171);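 also: 0% = growth of vehicle-treated control cultures of the same strain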; conditions: S. cerevisiae mlh1 strain growth inhibition, active compounds read high
# In short: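 Test agents were incubated with yeast bearing a defined DNA damage repair or cell cycle control alteration; values are growth inhibition normalised to vehicle-treated cultures.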
# [9] = NCI Yeast Anticancer Drug Screen. Data for the sgs1 strain (AID 173);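 also: 0% = growth of vehicle-only control cultures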; conditions: S. cerevisiae sgs1 mutant, active compounds read high
# In short: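 Strain with an altered DNA repair or cell cycle pathway exposed to compound. Growth then measured. Value = inhibition versus vehicle control.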
# [10] = NCI Yeast Anticancer Drug Screen. Data for the rad18 strain (AID 177); conditions: S. cerevisiae rad18 mutant growth inhibition, active compounds read high
# In short: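 DNA-repair-defective yeast; compound treatment; growth inhibition scored against vehicle.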
compound,measurement,setting,value
CC(=O)[O-].O=C([CH-]C(=O)c1ccccc1)c1ccccc1.O=C([CH-]C(=O)c1ccccc1)c1ccccc1.[Sm+3],growth inhibition,[1]; at 1.2 µM,4%
same,growth inhibition,[1]; at 3.7 µM,-2%
same,growth inhibition,[1]; at 11.0 µM,80% (active)
same,growth inhibition,[1]; at 33.0 µM,97% (active)
same,growth inhibition,[1]; at 100.0 µM,98% (active)
same,growth inhibition,[2]; at 1.2 µM,4%
same,growth inhibition,[2]; at 3.7 µM,4%
same,growth inhibition,[2]; at 11.0 µM,25%
same,growth inhibition,[2]; at 33.0 µM,98% (active)
same,growth inhibition,[2]; at 100.0 µM,97% (active)
same,growth inhibition,[3]; at 1.2 µM,35%
same,growth inhibition,[3]; at 3.7 µM,70% (active)
same,growth inhibition,[3]; at 11.0 µM,52%
same,growth inhibition,[3]; at 33.0 µM,70% (active)
same,growth inhibition,[3]; at 100.0 µM,79% (active)
same,growth inhibition,[4]; at 1.2 µM,0%
same,growth inhibition,[4]; at 3.7 µM,6%
same,growth inhibition,[4]; at 11.0 µM,50%
same,growth inhibition,[4]; at 33.0 µM,98% (active)
same,growth inhibition,[4]; at 100.0 µM,98% (active)
same,growth inhibition,[5]; at 1.2 µM,6%
same,growth inhibition,[5]; at 3.7 µM,7%
same,growth inhibition,[5]; at 11.0 µM,97% (active)
same,growth inhibition,[5]; at 33.0 µM,99% (active)
same,growth inhibition,[5]; at 100.0 µM,98% (active)
same,growth inhibition,[6]; at 1.2 µM,-3%
same,growth inhibition,[6]; at 3.7 µM,6%
same,growth inhibition,[6]; at 11.0 µM,45%
same,growth inhibition,[6]; at 33.0 µM,97% (active)
same,growth inhibition,[6]; at 100.0 µM,97% (active)
same,growth inhibition,[7]; at 1.2 µM,1%
same,growth inhibition,[7]; at 3.7 µM,8%
same,growth inhibition,[7]; at 11.0 µM,65%
same,growth inhibition,[7]; at 33.0 µM,98% (active)
same,growth inhibition,[7]; at 100.0 µM,98% (active)
same,growth inhibition,[8]; at 1.2 µM,3%
same,growth inhibition,[8]; at 3.7 µM,8%
same,growth inhibition,[8]; at 11.0 µM,70% (active)
same,growth inhibition,[8]; at 33.0 µM,98% (active)
same,growth inhibition,[8]; at 100.0 µM,99% (active)
same,growth inhibition,[9]; at 1.2 µM,2%
same,growth inhibition,[9]; at 3.7 µM,7%
same,growth inhibition,[9]; at 11.0 µM,59%
same,growth inhibition,[9]; at 33.0 µM,97% (active)
same,growth inhibition,[9]; at 100.0 µM,97% (active)
same,growth inhibition,[10]; at 1.2 µM,5%
same,growth inhibition,[10]; at 3.7 µM,12%
same,growth inhibition,[10]; at 11.0 µM,43%
same,growth inhibition,[10]; at 33.0 µM,98% (active)
same,growth inhibition,[10]; at 100.0 µM,97% (active)
